From PubChem BioAssay (NCI)
The panel holds about 79,000 compounds, 15% with a hit somewhere; the sample as a whole holds those more often. The source made the active and inactive calls. Rule as the data show it: active = growth inhibition above about 70%; inactive = the rest.

Tests used:
[1] = NCI Yeast Anticancer Drug Screen. Data for the rad52 strain (AID 147);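 also: 0% = growth of vehicle-treated control cultures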; conditions: S. cerevisiae rad52 mutant growth inhibition, hits give high values
Procedure, shortened: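 Genetically altered yeast (DNA damage repair defect) treated with compound; inhibition calculated relative to vehicle.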

[2] = NCI Yeast Anticancer Drug Screen. Data for the wt1 strain (AID 149);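 also: 0% = growth of vehicle-treated wt1 cultures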; conditions: S. cerevisiae wt1 strain (SPY 50644) growth inhibition, hits give high values
Procedure, shortened: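 Compounds are added to wt1 yeast cultures. Growth is then measured. Inhibition is expressed relative to vehicle-treated controls.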

[3] = NCI Yeast Anticancer Drug Screen. Data for the rad50EPP+ strain (AID 151);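 also: 0% = growth of vehicle-treated control cultures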; conditions: S. cerevisiae rad50 mutant strain, hits give high values
Procedure, shortened: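 Strain rad50EPP+; compound exposure; % growth inhibition vs vehicle.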

[4] = NCI Yeast Anticancer Drug Screen. Data for the rad50 strain (AID 155);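 also: 0% = growth of vehicle-only cultures of the same strain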; conditions: S. cerevisiae rad50 strain growth inhibition, hits give high values
Procedure, shortened: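 Inhibition values express reduced yeast growth in compound-treated cultures relative to vehicle-treated controls.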

[5] = NCI Yeast Anticancer Drug Screen. Data for the mec2-1 strain (AID 157); conditions: S. cerevisiae mec2-1 strain, hits give high values
Procedure, shortened: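 Cells of the genetically defined mec2-1 yeast strain are incubated with test compound. Inhibition of growth is calculated against vehicle-treated controls.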

[6] = NCI Yeast Anticancer Drug Screen. Data for the rad14 strain (AID 159);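 also: 0% = growth of vehicle-treated control cultures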; conditions: S. cerevisiae rad14 strain growth inhibition, hits give high values
Procedure, shortened: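 A mutant yeast strain defective in DNA damage repair is treated with compound; inhibition of its growth is scored against untreated, vehicle-exposed cultures.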

[7] = NCI Yeast Anticancer Drug Screen. Data for the sgs1 mgt1 strain (AID 161);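 also: 0% = growth of cultures given vehicle only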; conditions: S. cerevisiae sgs1 mgt1 strain, hits give high values
Procedure, shortened: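 Inhibition of yeast growth, normalised to vehicle-treated controls, is reported for a strain bearing genetic alterations in DNA damage repair.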

[8] = NCI Yeast Anticancer Drug Screen. Data for the CLN2oe strain (AID 163);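 also: 0% = growth of vehicle-only control cultures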; conditions: S. cerevisiae CLN2oe strain, hits give high values
Procedure, shortened: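 Strain altered in cell-cycle control, incubated with compound; growth compared to solvent-treated controls.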

[9] = NCI Yeast Anticancer Drug Screen. Data for the cln2 rad14 strain (AID 165);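 also: 0% = growth equal to vehicle treated cultures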; conditions: S. cerevisiae cln2 rad14 strain, hits give high values
Procedure, shortened: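 The screen exposed genetically defined yeast (cln2 rad14) to test compounds and scored growth inhibition relative to vehicle-treated controls.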

[10] = NCI Yeast Anticancer Drug Screen. Data for the bub3 strain (AID 167); conditions: S. cerevisiae bub3 mutant strain, hits give high values
Procedure, shortened: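 Steps: expose the mutant yeast strain to compound; grow alongside vehicle-treated cultures; measure growth; express inhibition against the vehicle cultures.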

[11] = NCI Yeast Anticancer Drug Screen. Data for the wt2 strain (AID 169);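 also: 0% = growth of vehicle-treated yeast cultures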; conditions: S. cerevisiae wt2 strain growth inhibition, hits give high values
Procedure, shortened: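 Steps: yeast strain treated with compound; growth recorded; inhibition calculated relative to cultures given vehicle alone.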

[12] = NCI Yeast Anticancer Drug Screen. Data for the mlh1 strain (AID 171);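 also: 0% = growth of vehicle-treated control cultures of the same strain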; conditions: S. cerevisiae mlh1 strain growth inhibition, hits give high values
Procedure, shortened: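 Yeast screen: mutant strain plus compound, growth scored against vehicle control wells.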

[13] = NCI Yeast Anticancer Drug Screen. Data for the sgs1 strain (AID 173);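 also: 0% = growth of vehicle-only control cultures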; conditions: S. cerevisiae sgs1 mutant, hits give high values
Procedure, shortened: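 Inhibition of yeast growth served as the measure. The mutant strain was treated with each compound, and growth was normalised to cultures receiving vehicle alone.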

[14] = NCI Yeast Anticancer Drug Screen. Data for the mlh1 rad18 strain (AID 175); conditions: S. cerevisiae mlh1 rad18 strain growth inhibition, hits give high values
Procedure, shortened: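 Compound-treated yeast growth, normalised to vehicle controls. Strain bears defined DNA repair mutations.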

[15] = at 5.0 µM (retest, dose inferred, filed as 0.5)
[16] = at 50.0 µM (retest, dose inferred, filed as 5.0)

Measured: growth inhibition

CN(N=O)c1ccc(/C=C/c2ccnc3ccccc23)cc1
active: [1]; at 33.0 µM 85% | [1]; at 100.0 µM 96% | [3]; at 33.0 µM 90% | [3]; at 100.0 µM 98% | [4]; at 33.0 µM 89% | [4]; [16] 87% | [4]; at 50.0 µM 95.8% | [4]; at 100.0 µM 95% | [5]; at 100.0 µM 90% | [6]; at 100.0 µM 71% | [11]; at 100.0 µM 81% | [12]; at 100.0 µM 86% | [13]; at 100.0 µM 90% | [14]; at 50.0 µM 78.6%
inactive: [1]; at 1.2 µM 2% | [1]; at 3.7 µM 9% | [1]; at 11.0 µM 35% | [2]; at 1.2 µM 0% | [2]; at 3.7 µM 2% | [2]; at 11.0 µM 8% | [2]; at 33.0 µM 20% | [2]; at 100.0 µM 57% | [3]; at 1.2 µM 7% | [3]; at 3.7 µM 26% | [3]; at 11.0 µM 68% | [4]; at 1.2 µM 5% | [4]; at 3.7 µM 14% | [4]; [15] 23% | [4]; at 11.0 µM 42% | [5]; at 1.2 µM 3% | [5]; at 3.7 µM 5% | [5]; [15] 7% | [5]; at 11.0 µM 13% | [5]; at 33.0 µM 34% | [5]; [16] 32% | [5]; at 50.0 µM 42.5% | [6]; at 1.2 µM 3% | [6]; at 3.7 µM 3% | [6]; at 11.0 µM 10% | [6]; at 33.0 µM 24% | [7]; [15] 8% | [7]; [16] 43% | [7]; at 50.0 µM 47.3% | [8]; at 1.2 µM 3% | [8]; at 3.7 µM -4% | [8]; at 11.0 µM 5% | [8]; at 33.0 µM 15% | [8]; at 100.0 µM 56% | [9]; [15] -10% | [9]; [16] 12% | [9]; at 50.0 µM 19.6% | [10]; at 1.2 µM -3% | [10]; at 3.7 µM 3% | [10]; [15] 4% | [10]; at 11.0 µM 16% | [10]; at 33.0 µM 32% | [10]; [16] 25% | [10]; at 50.0 µM 37% | [10]; at 100.0 µM 68% | [11]; at 1.2 µM -4% | [11]; at 3.7 µM 1% | [11]; at 11.0 µM 7% | [11]; at 33.0 µM 28% | [12]; at 1.2 µM 3% | [12]; at 3.7 µM 5% | [12]; at 11.0 µM 13% | [12]; at 33.0 µM 31% | [13]; at 1.2 µM -2% | [13]; at 3.7 µM 3% | [13]; at 11.0 µM 10% | [13]; at 33.0 µM 55% | [14]; [15] 3% | [14]; [16] 68%
